Source: PubChem BioAssay
Calls of active or inactive are those of the source. Unless noted, the rule behind the calls is not given here.

Assays:
[1] = tested on: Wnt5a (protein binding on small-molecule microarray); experiment: small molecules binding Wnt5a protein – biophysical, small-molecule microarray, 635/667 nm fluorescence, primary screen (AID 1142); conditions: 635 nm fluorescence, higher = more signal;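 note: fluorescence read at 667 nm with signal to noise per printed feature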
[2] = ATP-based viability of Huh7 replicon cells – cell-based, CellTiter-Glo luminescence, basal, 48 h, cytotoxicity control for HCV replication inhibitor project, primary screen (AID 1143); conditions: higher = more signal, called active from +8 up or from −8 down;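 note: Huh7 hepatoma cells carrying a hepatitis C replication reporter with no stimulus; test concentration not given here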
[3] = Pseudomonas biofilm growth suppression – PAO1 strain, BacTiter-Glo luminescence, LB-PBS, primary screen (AID 1144); conditions: P. aeruginosa PAO1 biofilm, 12 h, higher = more signal
[4] = basal CRE-LacZ reporter activity in PC12 – cell-based, unstimulated, primary screen (AID 1145); conditions: no forskolin, luminescence, 4.5 h, higher = more signal, called active from +8 up or from −8 down
[5] = forskolin-driven CRE-LacZ activity in PC12 – cell-based, CRE-LacZ reporter, forskolin-stimulated, primary screen (AID 1146); conditions: luminescence, 4.5 h, higher = more signal, called active from +8 up or from −8 down;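 note: PC12 cells with 6xCRE LacZ reporter stimulated by forskolin 10 µM; beta-galactosidase reporter signal reflecting CREB driven transcription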
[6] = biological target: Streptavidin (Streptomyces avidinii) (UniProt P22629); experiment: compounds binding control protein streptavidin – biophysical, small-molecule microarray, 635/667 nm fluorescence, artefact control for SMM compound annotation, primary screen (AID 1147); conditions: higher = more signal;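 note: signal reflects streptavidin binding to arrayed compounds as a control protein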
[7] = probe aInhba binding on compound microarray – biochemical, small-molecule microarray, 635/667 nm fluorescence, primary screen (AID 1148); conditions: higher = more signal;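 note: score merges 667nm spot fluorescence with signal-to-noise for antibody binding to printed compounds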
Torsin-1A (Homo sapiens) [8] = biological target: Torsin-1A (Homo sapiens) (UniProt O14656); experiment: TOR1A wild-type binding on microarray – cell lysate, small-molecule microarray, lysate, 635/667 nm, primary screen (AID 1149); conditions: COS7 hTOR1A-WT lysate, 635 nm fluorescence, higher = more signal
Torsin-1A (Homo sapiens) [9] = biological target: Torsin-1A (Homo sapiens) (UniProt O14656); experiment: torsin A mutant lysate binding on microarrays – cell lysate, small-molecule microarray, COS7 lysate, 635/667 nm fluorescence, primary screen (AID 1150); conditions: COS7 hTOR1A mutant lysate, 635 nm fluorescence, higher = more signal;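 note: score pools 667 nm emission and signal to noise measuring lysate protein binding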
[10] = tested on: Sonic hedgehog protein (Shh); experiment: Sonic hedgehog microarray binding compounds – biochemical, small-molecule microarray, 635/667 nm fluorescence, primary screen (AID 1151); conditions: 635 nm fluorescence, higher = more signal;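 note: Shh protein binding to compounds spotted on small-molecule microarray slides; score combines spot fluorescence intensity with signal-to-noise across triplicate slides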

Chain of Streptavidin (Streptomyces avidinii) (P22629 whole entry, looked up): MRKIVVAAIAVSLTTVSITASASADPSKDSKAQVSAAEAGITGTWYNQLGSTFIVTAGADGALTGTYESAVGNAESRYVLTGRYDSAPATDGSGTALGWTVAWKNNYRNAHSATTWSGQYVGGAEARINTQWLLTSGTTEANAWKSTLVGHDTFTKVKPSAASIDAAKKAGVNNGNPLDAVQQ
Chain of Torsin-1A (Homo sapiens) (O14656 whole entry, looked up): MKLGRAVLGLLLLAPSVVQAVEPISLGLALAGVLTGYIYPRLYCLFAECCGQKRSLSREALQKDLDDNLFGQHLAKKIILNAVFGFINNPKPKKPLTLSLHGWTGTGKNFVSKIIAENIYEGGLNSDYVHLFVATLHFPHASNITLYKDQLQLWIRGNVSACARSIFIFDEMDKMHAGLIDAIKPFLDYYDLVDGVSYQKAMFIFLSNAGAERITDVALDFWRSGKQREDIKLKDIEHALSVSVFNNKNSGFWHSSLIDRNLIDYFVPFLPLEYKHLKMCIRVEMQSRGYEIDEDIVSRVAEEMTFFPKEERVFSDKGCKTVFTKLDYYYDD

Compound | composite z-score [1] | z-score [2] | z-score [3] | z-score [4] | z-score [5] | composite z-score [6] | composite z-score [7] | composite z-score (Torsin-1A (Homo sapiens) [8]) | composite z-score (Torsin-1A (Homo sapiens) [9]) | composite z-score [10]
COCCCNC(=O)[C@@]1(Sc2ccc(C)cc2)CC(=O)N(C2CCCCC2)[C@@H]1c1ccc(CO)cc1I | 0.0699 | -1.41 (inactive) | 0.134 (inactive) | -0.258 (inactive) | 1.17 (inactive) | 0.404 | 0.541 | 0.0619 | 0.401 | 0.993
CCCC[C@@H]1C[C@H]1[C@@H](NC(=O)Cc1ccccc1)c1ccc(Cl)cc1 | 0.545 | -3.44 (inactive) | 1.19 (inactive) | 0.962 (inactive) | 0.56 (inactive) | 2.32 | -0.0002 | 0.578 | 0.311 | -0.22
O=C1C2C=CC(C(O)c3ccc([N+](=O)[O-])cc3)N(Nc3ccccc3)C2C(=O)N1c1ccccc1 (stereo not given) | 0.0051 | 0.0203 (inactive) | -0.0023 (inactive) | -0.333 (inactive) | 0.495 (inactive) | -0.146 | -0.101 | -0.132 | 0.221 | -0.653
CC(C)=CCN(C(=O)C#Cc1ccccc1)[C@H](CO)c1ccccc1 | -0.0314 | -8.76 (active) | 1.15 (inactive) | 14.3 (active) | -4.52 (inactive) | -0.131 | -0.15 | 0.423 | -0.0045 | 0.708
CC=CC(O)C1C=CC2C(=O)N(C)C(=O)C2N1NC(=O)OC(C)(C)C (stereo not given) | 0.155 | 0.477 (inactive) | 0.433 (inactive) | 1.01 (inactive) | 0.742 (inactive) | 0.32 | 0.038 | 0.831 | 0.229 | 0.0729
COCCOC(=O)N1C(=O)[C@@]2(c3cc(C#CCCO)ccc31)[C@H](c1ccccc1OCCO)N1[C@H](c3ccccc3)[C@H](c3ccccc3)OC(=O)[C@H]1[C@@H]2C(=O)N1CCc2cc(OC)c(OC)cc2C1 | 0.318 | -1.07 (inactive) | 0.609 (inactive) | 1.72 (inactive) | 0.385 (inactive) | 0.321 | -0.0448 | 1.17 | 1.18 | 1.2
COc1cc2c(cc1O)C(c1ccc(CN3CCCC3)cc1)N(Cc1cccc(OC(F)(F)F)c1)CC2 (stereo not given) | -0.0324 | -5.42 (inactive) | 1.15 (inactive) | 0.0924 (inactive) | 0.248 (inactive) | 0.0307 | -0.15 | 0.47 | 1.13 | 0.345
C=CCC(OC(C)=O)[C@@H]1[C@@H](N(Cc2cc3ccccc3o2)C(=O)c2ccc(-c3ccccc3)cc2)c2cc(OCCCO)ccc2N1C(=O)c1ccc2ccccc2n1 (stereo not given in full) | -0.202 | 0.214 (inactive) | -0.115 (inactive) | 2.46 (inactive) | -0.531 (inactive) | 0.378 | 0.0228 | 0.179 | 0.165 | 0.135
CCOC(=O)C1=C(C(=O)OCC)N(S(=O)(=O)CC[Si](C)(C)C)[C@H](c2ccccc2)CC1 | 0.263 | -4.45 (inactive) | 0.338 (inactive) | 0.229 (inactive) | 0.207 (inactive) | 0.955 | 0.131 | 0.454 | 0.476 | -0.424
COc1ccc(NC(=O)O[C@H]2[C@H](OC(=O)Nc3ccc4c(c3)OCO4)[C@H](OC(=O)Nc3ccc4c(c3)OCO4)[C@@H](OC)O[C@@H]2CO)cc1 | 0.0873 | -2.42 (inactive) | 0.883 (inactive) | 0.456 (inactive) | -0.92 (inactive) | -0.0821 | -0.0131 | 0.207 | 1.91 | 0.725
C=C(COC)C(=O)CC[C@@H](OC(=O)c1cccnc1)c1cccc(OCCO)c1 | 0.0666 | -0.864 (inactive) | -0.652 (inactive) | 8.15 (active) | 5.43 (inactive) | -0.296 | -0.127 | 0.653 | 0.778 | 1.37
O=C1O[C@@H](c2ccccc2)[C@@H](c2ccccc2)N2[C@@H](c3ccc(O)cc3)[C@]3(C(=O)Nc4ccc(C#CC5=CCCCC5)cc43)[C@@H](C(=O)N3CCCCCCC3)[C@H]12 | 0.0888 | -4.91 (inactive) | -0.815 (inactive) | 0.155 (inactive) | -0.782 (inactive) | 1.1 | 1.04 | 1.12 | 0.772 | 1.95
COCCn1c(C(=O)N2CCCC2)cc2c1C[C@H]1CN(C(=O)c3ccccc3)[C@@](Cc3ccccc3)(C(=O)OC)[C@@H]21 | 0.576 | -1.01 (inactive) | -0.784 (inactive) | -0.182 (inactive) | -0.034 (inactive) | 0.393 | 0.679 | 0.22 | 1.18 | -0.193
